Laboratory results reported in PubChem BioAssay AID693 (University of Pittsburgh Molecular Library Screening Center, 2007).
About 130 (0.13%) of roughly 97,000 compounds were called active. Cut-off read from the data, not from the text of the source: active = inhibition above about 34% (passing the limit was not always enough); inactive = the rest. Shown is part of a subset that was picked to be rich in actives.

molecular target: Serine/threonine-protein kinase PLK1 (Homo sapiens) (UniProt P53350); experiment: Plk1 polo box domain binding inhibitors, primary screen, biochemical, fluorescence polarization (AID 693); conditions: Plk1 PBD phosphopeptide binding, hits give high values,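 tested at about 20 µM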
Sequence (P53350 whole entry, looked up, the tested form may be a part): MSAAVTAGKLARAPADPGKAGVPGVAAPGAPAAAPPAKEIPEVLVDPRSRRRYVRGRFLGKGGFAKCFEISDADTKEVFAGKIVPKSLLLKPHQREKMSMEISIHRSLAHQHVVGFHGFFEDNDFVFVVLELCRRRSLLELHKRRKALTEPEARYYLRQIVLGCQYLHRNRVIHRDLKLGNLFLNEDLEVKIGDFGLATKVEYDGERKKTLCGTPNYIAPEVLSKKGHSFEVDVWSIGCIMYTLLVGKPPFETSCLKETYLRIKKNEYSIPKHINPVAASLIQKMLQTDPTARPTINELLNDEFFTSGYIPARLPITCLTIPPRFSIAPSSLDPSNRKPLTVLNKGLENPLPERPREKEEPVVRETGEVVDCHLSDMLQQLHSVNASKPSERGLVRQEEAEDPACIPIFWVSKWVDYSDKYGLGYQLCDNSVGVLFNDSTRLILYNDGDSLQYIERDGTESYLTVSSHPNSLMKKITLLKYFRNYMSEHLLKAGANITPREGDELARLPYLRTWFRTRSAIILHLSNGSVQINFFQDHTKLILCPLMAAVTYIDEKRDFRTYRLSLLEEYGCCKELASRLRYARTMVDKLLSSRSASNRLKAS

inhibition, inactive:
CC1CCN(C(=O)c2cc3nc(C4CC4)cc(C(F)(F)F)n3n2)CC1 -4.74%, O=C(NCCCN1CCOCC1)c1cnn2c(-c3ccccc3)cc(-c3ccccc3)nc12 -14.2%, Cc1ccc(-n2nc(N)c3c(=O)oc(N(C)C)nc32)cc1 13.8%, Cc1cccc(COc2ccccc2/C=N/Nc2ccc([N+](=O)[O-])cc2)c1 0.38%, O=C(Nc1ccccc1)OCc1cn(-c2ccc(Cl)cc2)nn1 6.75%, COc1ccc(C(=O)Nc2nc(-c3ccc(OC)cc3)c(-c3ccc([N+](=O)[O-])cc3)s2)cc1 -2.13%, Nc1ccccc1SCc1cc([N+](=O)[O-])cc2c1OCOC2 17.1%, CC(C)(C)NS(=O)(=O)c1ccc(NC(=O)NC2CCCCC2)cc1 -21.3%, O=C1CC(C(F)(F)C(F)(F)C(F)(F)C(F)(F)F)=Nc2ccccc2N1 5.5%, COc1ccccc1-c1n[nH]c2c1[C@H](C)CC[C@H]2C(C)C -16.8%, Cc1ccc(S(=O)(=O)N(c2cccc(C)c2)C2CCS(=O)(=O)C2)cc1 (stereo not given) -7%, Cn1c(Cc2cccc3ccccc23)nnc1SCC(=O)N1CCN(c2cccc(Cl)c2)CC1 23.1%, Cc1cccc(N(C(=O)c2ccc(CN3CCOCC3)o2)C(C(=O)NC2CCCCC2)c2ccc(F)cc2)c1 (stereo not given) 10.4%, CCCc1ccc(OCc2ccc(C(=O)N/N=C/c3cccc([N+](=O)[O-])c3)o2)c(OC)c1 -2.94%, COc1ccc(C2=NOC3(CC(=O)N(c4ccc(C)cc4)C3=O)C2)cc1 (stereo not given) 13.3%, CO/N=C(/CS(=O)(=O)c1ccc(Br)cc1)c1ccc(OC)cc1 2.77%, O=C(CCc1ccc(S(=O)(=O)NC2CCCCC2)cc1)NCc1ccccc1 10.4%, COc1ccc(NS(=O)(=O)c2ccc(NC(=S)NC(=O)CC(C)C)cc2)cc1 3.41%, Cc1nn(C)cc1/C=C1\CCC/C(=C\c2cn(C)nc2C)C1=O -18.6%, COc1cc(C(=O)OC(C)C(=O)NCC2CCCCC2)cc(NC(=O)c2ccco2)c1OC (stereo not given) 2.04%, O=C(Nc1ccc2sc3ccccc3c(=O)c2c1)c1ccccc1Cl 6.33%, CC(C)Oc1ccc(CCc2n[nH]c(=S)n2Cc2ccccc2)cc1 -2.84%, CC(=O)c1sc(NC(=O)c2cccc3ccccc23)nc1C -23.4%, N#Cc1ccsc1NC(=O)CN1CCCCC1 -12.8%, CN(C)c1ccnc(Oc2ccc(F)cc2)c1C#N -3.95%
